Assay outcomes: PubChem BioAssay, National Center for Advancing Translational Sciences (NCATS)
D1 antag: human D1 dopamine receptor antagonism; activity change, negative = inhibition, % at 10 µM; 360,000 tested, 3.2% active; P21728; AID 504652; HEK293 TREx D1 cells, calcium flux, dopamine EC80; hits give low values; in the data active = activity change below about -30%
Target sequence (P21728 whole entry, looked up): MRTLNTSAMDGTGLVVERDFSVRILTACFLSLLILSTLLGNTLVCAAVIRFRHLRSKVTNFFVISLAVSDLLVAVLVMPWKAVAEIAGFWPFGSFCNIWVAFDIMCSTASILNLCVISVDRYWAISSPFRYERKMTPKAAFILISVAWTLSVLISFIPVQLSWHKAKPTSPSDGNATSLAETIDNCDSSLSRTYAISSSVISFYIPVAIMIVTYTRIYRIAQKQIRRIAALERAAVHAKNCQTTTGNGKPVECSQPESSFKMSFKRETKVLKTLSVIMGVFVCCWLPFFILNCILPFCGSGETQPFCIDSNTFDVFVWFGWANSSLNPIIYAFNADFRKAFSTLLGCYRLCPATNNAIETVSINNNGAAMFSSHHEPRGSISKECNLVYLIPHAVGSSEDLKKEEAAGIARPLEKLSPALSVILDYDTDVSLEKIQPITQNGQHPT
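Allosteric or orthosteric antagonism assessed as attenuation of the calcium response to EC80 dopamine, added 180 s after compound, in induced HEK293 Trex D1 cells loaded with no-wash calcium dye.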
D1 agonist: agonists of human D1 dopamine receptor. P21728. HEK293 T-REx D1 cells, calcium flux, agonist mode. activation, % at 2 µM. 360,000 tested, 1% active. AID 504660
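Inducible HEK293 T-REx D1 cells, force-coupled to calcium signalling, were plated at 4000 cells/well with tetracycline and held overnight at 30 C. After no-wash calcium dye loading, compound-evoked calcium rise over 180 s flagged agonists.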
TRHR agonist: TRH receptor (human) agonism; P34981; TRHR cells, calcium flux fluo-8, FDSS agonist mode; activation, % at 2 µM; 360,000 tested, 0.18% active; AID 493084
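Read-out: compound-evoked intracellular calcium rise in TRHR cells, fluo-8 dye, kinetic FDSS fluorescence at 1 s/cycle following a 10-cycle baseline. Cells cultured overnight before dye loading (30 min–1.5 h, RT).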
TRHR enhancer: TRH receptor (human) allosteric enhancement | TRHR cells, fluo-8 calcium fluorescence, EC20 TRH enhancement | enhancement, % at 2 µM | P34981 | 360,000 tested, 0.66% active | AID 493056; in the data active = enhancement above about 30%
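TRHR-expressing cells loaded with fluo-8 calcium dye were read kinetically (ex 480/em 530) during compound addition, then stimulated with an EC20 of TRH (10 nM final). Enhancement of the Gq-mediated intracellular calcium response was scored.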
Glioma ERSR ind: induces the endoplasmic reticulum stress response in human glioma cells; U87-MG GRP78 promoter luciferase reporter, 16 h; AID 602332; 420,000 tested, 0.02% active; Potency, µM, usual class: activators; active = well fitted activation curve with a large enough effect; also: series mostly up to about 76 µM; nearly all actives have a fitted effect of over 35% in size
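ERSR induction read as luciferase luminescence (Bright-Glo, 10 min at room temperature) in stably transfected human U87-MG glioma cells exposed to compounds for 16 h, using GRP78 as sensor.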
D1 PAM: potentiators of human D1 dopamine receptor; P21728; HEK293 TREx D1 cells, calcium flux, dopamine EC20 potentiation; potentiation, % at 10 µM; 360,000 tested, 0.036% active; in the data active = potentiation above about 30%
Hits are given with their value; n = inactive; x = no result shown. This is a sample that favours compounds with a hit; in the whole collection about 4% have one here. Rule as the data show it, unless noted: active = activation above about 30%; inactive = the rest.

SMILES	D1 antag	D1 agonist	TRHR agonist	TRHR enhancer	Glioma ERSR ind	D1 PAM
CN(Cc1ccccc1)C(=S)NC(=O)c1cccs1	n	n	n	43.6	n	n
Cc1cc(Cl)ccc1OC(C)C(=O)NCCCn1ccnc1 (configuration not stated)	-35.3	n	n	n	n	n
Cc1cccc(NC(=O)Cn2c(=O)oc3cc(S(=O)(=O)NC4CCCC4)ccc32)c1	n	n	n	n	n	n
C#CCNC(=O)C1=C[C@@H](C2CCCCC2)C[C@@H](OCc2ccc(CO)cc2)O1	n	n	n	n	n	n
COc1ccc(C(=O)NCCC(=O)NCc2cc(=O)n(C)c(=O)n2C)cc1	-51	n	n	n	n	n
COc1cc(OC)cc(-c2nnc(SCc3c(F)cccc3Cl)o2)c1	-33.0	n	n	n	n	n
C=CCN(CC=C)C(=O)COn1nnc2ccc(S(=O)(=O)N3CCOCC3)cc21	n	n	n	n	n	n
CC(C)c1nnc(NC(=O)CCC(=O)Nc2ccccc2)s1	n	n	n	n	n	n
O=C(Nc1ccc(NC(=O)c2cccs2)cc1)c1ccccc1	n	n	n	n	n	n
CC(C)(C)/C(O)=C(/C#N)c1nc2ccccc2[nH]1	n	n	n	n	n	n
Cc1ccc(C)c(NC(=O)CCN2CCN(c3ccccc3F)CC2)c1	-38	n	n	n	n	n
COc1ccc2ccccc2c1CN(C)Cc1ccccc1	n	n	n	n	n	n
COc1ccc(-c2nc(CN3CCC(C(=O)NCc4ccc(F)cc4)CC3)c(C)o2)cc1OC	n	n	n	n	n	n
Cc1cc(S(=O)(=O)Cc2noc(-c3c(C)noc3C)n2)c(C)cc1Cl	n	n	n	n	n	n
COc1ccc(/C=N\NC(=O)c2ccc(-c3ccccc3)cc2)c(OC)c1OC	n	n	n	30	n	n
COc1ccc(NC(=O)c2ccco2)cc1NC(=O)COc1ccccc1	n	n	n	n	n	n
O=S(=O)(NCCC1=CCCCC1)c1ccccc1Br	n	n	n	n	n	n
CCc1ccc(NC2CC(=O)N(c3ccc(OC)cc3OC)C2=O)cc1 (configuration not stated)	n	n	n	n	n	n
COc1ccc(C)cc1NC(=O)CN1CCN(C/C=C/c2ccccc2)CC1	n	38	n	n	n	n
Cc1nc(NC(=O)C2CCCCC2C(=O)O)sc1C (configuration not stated)	n	n	n	n	n	n
Cc1ccc(NC(=S)NC2CC3CCC(C2)N3Cc2ccco2)cc1C (configuration not stated)	-89.0	n	n	n	n	n
Cc1ccc(C)c(N2CCN(C(=O)c3ccc4nc(N5CCOCC5)sc4c3)CC2)c1	n	n	n	n	n	n
Cc1nn(CC(=O)NCc2ccccc2F)c(C)c1[N+](=O)[O-]	n	n	n	n	n	n
CC(=O)Nc1ccc(S(=O)(=O)Nc2nc3ccccc3nc2Nc2ccc3ccccc3c2)cc1	n	n	n	n	n	n
CCC(C(=O)Nc1cc(-c2nc3cccnc3s2)ccc1C)c1ccccc1 (configuration not stated)	n	n	n	n	n	n
SMILES	D1 antag	D1 agonist	TRHR agonist	TRHR enhancer	Glioma ERSR ind	D1 PAM
O=C(N=C1SCC(=O)N1c1ccccc1)c1ccco1	n	n	n	n	n	n
COc1ccccc1/C=C\C(=O)O	x	x	x	x	n	x
c1ccc(N2CCN(c3cnccn3)CC2)nc1	-41	n	n	n	n	n
CCN(C(=O)CSc1nc(C)nc2sc(C)c(C)c12)C1CCS(=O)(=O)C1 (configuration not stated)	-32.8	n	n	n	n	n
NCCOc1ccc(C2CCCCC2)cc1	n	32.5	n	n	n	n
COc1ccccc1CNC(=O)CC(C)c1ccccc1 (configuration not stated)	n	n	n	n	n	n
Cc1ccc(-n2c(SCc3ccccc3F)nc3[nH]ncc3c2=O)cc1C	n	n	n	n	n	n
Cc1cccc(C(C)C)c1NC(=O)COC(=O)Cc1ccsc1	n	n	n	n	n	n
OC[C@@H]1CN(Cc2ccc(-c3ccccc3)cc2)C[C@H](n2cnc3c(NC4CCC4)ncnc32)O1	x	x	x	x	n	x
O=C1c2cccc3c([N+](=O)[O-])ccc(c23)C(=O)N1c1ccc(Cl)cn1	-49.5	n	n	n	n	n
COc1ccc(CC(=O)Nc2ccc(F)c(S(=O)(=O)N3CCOCC3)c2)cc1	x	x	x	x	n	x
O=C(NCc1cccnc1)Nc1cccc(Cl)c1Cl	-30	n	n	n	n	n
Cc1ccc(SCC(=O)Nc2ccc(O)c(-c3nc4cc(C)ccc4o3)c2)cc1	-83.2	n	n	n	n	n
COc1ccccc1CNC(=O)CN(c1cccc([N+](=O)[O-])c1)S(C)(=O)=O	-35	n	n	n	n	n
Cc1cc2nc(/C(C#N)=C\c3ccc(-c4ccccc4C(=O)O)o3)[nH]c2cc1C	n	81.9	38.7	n	n	n
OCCNCCCCOc1cccc(Br)c1	n	n	n	n	n	n
CCCCCCCCCCOC(=O)C[N+](C)(C)C/C=C(/C)Cl	n	54.8	n	n	n	n
CCCCN(C)CCNC(=O)C1CCN(c2nc3ccc(CC)cc3s2)CC1	-55	65	n	n	x	n
CC(Oc1ccc(Br)cc1)C(=O)Nc1ccc(S(=O)(=O)N(C)C2CCN(C)CC2)cc1 (configuration not stated)	-52	126	n	n	n	n
S=C(NCc1ccncc1)Nc1ccc(Cl)c(Cl)c1	-35.7	n	n	n	n	n
COC(=O)CSc1nc2ccccc2o1	-37	n	n	n	n	n
